Test results taken from PubChem BioAssay (EPA / NIEHS).
The source made the active and inactive calls. The calls were made as follows: active = hit-call score of the fitted dose curve at least 0.9, where 1 is the maximum; inactive = score below 0.9.

How the values were obtained:
[1] = read-out: urokinase plasminogen activator (uPA), PLAU (gene 5328); experiment: BSK_KF3CT_uPA: BioMAP Diversity Plus: KF3CT Assay for urokinase plasminogen activator (uPA) Biomarker Activity (AID 2283075); conditions: primary human keratinocytes with fibroblasts; actives raise or lower the signal
In short: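 Skin co-culture (keratinocytes + foreskin fibroblasts), human primary; 24 h post-dose; uPA by ELISA; gain/loss fit vs DMSO baseline.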

CD40, CD40 (gene 958) [2] = experiment: BSK_LPS_CD40: BioMAP Diversity Plus: LPS Assay for CD40 Biomarker Activity (AID 2283076); conditions: primary human HUVEC with PBMC; actives raise or lower the signal
In short: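 CD40 signal, measured by ELISA, is fitted in both directions relative to DMSO vehicle. The system is an LPS-driven human vascular primary co-culture of endothelial cells and PBMC, sampled 24 h after compound addition.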

[3] = read-out: Interleukin-8 (IL8), CXCL8 (gene 3576); experiment: BSK_LPS_IL8: BioMAP Diversity Plus: LPS Assay for Interleukin-8 (IL8) Biomarker Activity (AID 2283078); conditions: primary human HUVEC with PBMC; actives raise or lower the signal
In short: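 Endothelial cells and PBMC from human donors are co-cultured, treated with chemicals and LPS, then assayed for IL-8 by ELISA after 24 h. Parallel SRB staining (0.1% SRB after 10% TCA fixation, 560 nm) flags cytotoxicity.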

[4] = BSK_LPS_SRB: Viability Assessment in the BioMAP Diversity Plus: LPS Assay (AID 2283079); conditions: primary human HUVEC with PBMC;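 also: total protein by sulforhodamine B absorbance as a cytotoxicity measure; measured one day after compound addition; fitted in both directions against DMSO so loss or gain of signal counts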
In short: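 Overt cytotoxicity was gauged by sulforhodamine B total-protein staining in a primary human vascular endothelial and mononuclear cell co-culture 24 h post-dosing. Activity was fitted in both directions relative to DMSO.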

[5] = read-out: Interleukin-1 alpha (IL1a), IL1A (gene 3552); experiment: BSK_LPS_IL1a: BioMAP Diversity Plus: LPS Assay for Interleukin-1 alpha (IL1a) Biomarker Activity (AID 2283080); conditions: primary human HUVEC with PBMC; actives raise or lower the signal
In short: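 Measured: IL-1 alpha via ELISA at 24 h in LPS-activated human umbilical vein endothelium–PBMC co-culture. Baseline: DMSO, bidirectional fitting.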

[6] = read-out: Monocyte Chemoattractant Protein-1 (MCP1), CCL2 (gene 6347); experiment: BSK_LPS_MCP1: BioMAP Diversity Plus: LPS Assay for Monocyte Chemoattractant Protein-1 (MCP1) Biomarker Activity (AID 2283081); conditions: primary human HUVEC with PBMC; actives raise or lower the signal
In short: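 LPS-stimulated HUVEC/PBMC co-culture; chemical, 24 h; MCP-1 by ELISA; bidirectional fit vs DMSO; cytotoxicity via SRB (0.1% stain, 10% TCA fix, 560 nm) in parallel wells.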

[7] = BSK_LPS_PGE2: BioMAP Diversity Plus: LPS Assay for Prostaglandin E2 (PGE2) Biomarker Activity (AID 2283082); conditions: primary human HUVEC with PBMC; actives raise or lower the signal
In short: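 Compounds were added to the LPS co-culture of endothelium and PBMC, and PGE2 was measured by ELISA after 24 h. Responses in either direction were fitted with DMSO as baseline.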

[8] = read-out: Macrophage colony-stimulating factor (MCSF), CSF1 (gene 1435); experiment: BSK_LPS_MCSF: BioMAP Diversity Plus: LPS Assay for Macrophage colony-stimulating factor (MCSF) Biomarker Activity (AID 2283083); conditions: primary human HUVEC with PBMC; actives raise or lower the signal
In short: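 Compound is added to a human vascular primary co-culture of umbilical vein endothelium and blood mononuclear cells. After 24 h, M-CSF is quantified by ELISA. Signal changes are fitted in both directions against DMSO.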

[9] = read-out: Tissue Factor, F3 (gene 2152); experiment: BSK_LPS_TissueFactor: BioMAP Diversity Plus: LPS Assay for Tissue Factor Biomarker Activity (AID 2283084); conditions: primary human HUVEC with PBMC; actives raise or lower the signal
In short: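 In this co-culture system of umbilical vein endothelium with PBMC, stimulated with LPS, cell-surface CD142 is detected by ELISA at 24 h. Endpoint values derive from bidirectional fitting, DMSO serving as baseline.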

[10] = read-out: Tumor necrosis factor (Homo sapiens) (UniProt P01375); experiment: BSK_LPS_TNFa: BioMAP Diversity Plus: LPS Assay for Tumour Necrosis Factor alpha (TNFa) Biomarker Activity (AID 2283085); conditions: primary human HUVEC with PBMC; actives raise or lower the signal;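 as to AC50: TNFa protein level quantified by ELISA in the co-culture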
In short: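 Cells (umbilical vein endothelium plus peripheral blood mononuclear cells) were dosed with chemical, incubated 24 h, then TNFa was quantified by ELISA; values derive from bidirectional fitting with DMSO as baseline.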

CD38, CD38 (gene 952) = experiment: BSK_SAg_CD38: BioMAP Diversity Plus: SAg Assay for CD38 Biomarker Activity (AID 2283087); conditions: primary human HUVEC with PBMC; actives raise or lower the signal
In short: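 CD38 quantified by ELISA (fluorescence) in a superantigen-activated endothelial cell–PBMC co-culture at 24 h post-dose. Activity fitted in both directions relative to DMSO; parallel SRB and Alamar Blue cytotoxicity read-outs.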

CD40, CD40 (gene 958) [11] = experiment: BSK_SAg_CD40: BioMAP Diversity Plus: SAg Assay for CD40 Biomarker Activity (AID 2283088); conditions: primary human HUVEC with PBMC; actives raise or lower the signal
In short: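 Fluorescence ELISA read-out of CD40 from umbilical vein endothelium plus peripheral blood mononuclear cells, sampled 24 h after dosing. Values come from bidirectional curve fitting with DMSO as baseline.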

CD69, CD69 (gene 969) = experiment: BSK_SAg_CD69: BioMAP Diversity Plus: SAg Assay for CD69 Biomarker Activity (AID 2283089); conditions: primary human HUVEC with PBMC; actives raise or lower the signal
In short: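 Values derive from bidirectional fitting relative to DMSO vehicle. Cells: umbilical vein endothelium plus peripheral blood mononuclear cells, treated 24 h before fluorescent ELISA for CD69.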

[12] = read-out: Monocyte Chemoattractant Protein-1 (MCP1), CCL2 (gene 6347); experiment: BSK_SAg_MCP1: BioMAP Diversity Plus: SAg Assay for Monocyte Chemoattractant Protein-1 (MCP1) Biomarker Activity (AID 2283090); conditions: primary human HUVEC with PBMC; actives raise or lower the signal
In short: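 Values derive from bidirectional fitting of ELISA-measured MCP1 against DMSO controls. Readings were taken 24 h after dosing human vascular endothelial cells co-cultured with peripheral blood mononuclear cells under superantigen stimulation.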

[13] = read-out: E-selectin (Homo sapiens) (UniProt P16581); experiment: BSK_SAg_Eselectin: BioMAP Diversity Plus: SAg Assay for Eselectin Biomarker Activity (AID 2283091); conditions: primary human HUVEC with PBMC; actives raise or lower the signal
In short: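 Primary human endothelial cells and peripheral blood mononuclear cells were co-cultured and exposed to chemical for 24 hours. E-selectin levels were then quantified by ELISA, with bidirectional curve fitting normalised to DMSO controls.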

[14] = read-out: Monokine induced gamma interferon (MIG), CXCL9 (gene 4283); experiment: BSK_SAg_MIG: BioMAP Diversity Plus: SAg Assay for Monokine induced gamma interferon (MIG) Biomarker Activity (AID 2283092); conditions: primary human HUVEC with PBMC; actives raise or lower the signal
In short: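 Values reflect bidirectional fitting of ELISA-measured MIG against DMSO vehicle, taken 24 h after dosing of a co-culture of human umbilical vein endothelial cells and peripheral blood mononuclear cells.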

[15] = read-out: Interleukin-8 (IL8), CXCL8 (gene 3576); experiment: BSK_SAg_IL8: BioMAP Diversity Plus: SAg Assay for Interleukin-8 (IL8) Biomarker Activity (AID 2283094); conditions: primary human HUVEC with PBMC; actives raise or lower the signal
In short: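 Chemicals were dosed onto a human endothelial–PBMC co-culture, and IL-8 was quantified by ELISA after 24 h. Both increases and decreases were fitted relative to DMSO.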

[16] = read-out: E-selectin (Homo sapiens) (UniProt P16581); experiment: BSK_LPS_Eselectin: BioMAP Diversity Plus: LPS Assay for Eselectin Biomarker Activity (AID 2283077); conditions: primary human HUVEC with PBMC; actives raise or lower the signal
In short: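 Signal of E-selectin, detected by ELISA, served as the endpoint; cells were umbilical vein endothelium with PBMC, read 24 h after treatment. DMSO defined baseline, and both increases and decreases were fitted.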

[17] = read-out: Vascular cell adhesion molecule 1 (VCAM1), VCAM1 (gene 7412); experiment: BSK_LPS_VCAM1: BioMAP Diversity Plus: LPS Assay for Vascular cell adhesion molecule 1 (VCAM1) Biomarker Activity (AID 2283086); conditions: primary human HUVEC with PBMC; actives raise or lower the signal
In short: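 Cells are dosed in an LPS-stimulated endothelial/mononuclear co-culture and, after 24 h, VCAM-1 is quantified by ELISA. Activity in either direction is fitted relative to the DMSO negative control.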

[18] = BSK_SAg_PBMCCytotoxicity: PBMC Cytotoxicity Assessment in the BioMAP Diversity Plus: SAg Assay (AID 2283093); conditions: primary human HUVEC with PBMC;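 also: fitted both ways against DMSO so a hit may be loss or gain of signal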
In short: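 PBMC viability by Alamar Blue reduction, fluorescence read at 546/580 nm after 6 h dye exposure. Cells were dosed 1 h before SEB plus TSST-1 activation (20 ng/mL final each), then held 90 h; endothelial/PBMC human co-culture.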

Measured: AC50

Sequence of E-selectin (Homo sapiens) (P16581 whole entry, looked up): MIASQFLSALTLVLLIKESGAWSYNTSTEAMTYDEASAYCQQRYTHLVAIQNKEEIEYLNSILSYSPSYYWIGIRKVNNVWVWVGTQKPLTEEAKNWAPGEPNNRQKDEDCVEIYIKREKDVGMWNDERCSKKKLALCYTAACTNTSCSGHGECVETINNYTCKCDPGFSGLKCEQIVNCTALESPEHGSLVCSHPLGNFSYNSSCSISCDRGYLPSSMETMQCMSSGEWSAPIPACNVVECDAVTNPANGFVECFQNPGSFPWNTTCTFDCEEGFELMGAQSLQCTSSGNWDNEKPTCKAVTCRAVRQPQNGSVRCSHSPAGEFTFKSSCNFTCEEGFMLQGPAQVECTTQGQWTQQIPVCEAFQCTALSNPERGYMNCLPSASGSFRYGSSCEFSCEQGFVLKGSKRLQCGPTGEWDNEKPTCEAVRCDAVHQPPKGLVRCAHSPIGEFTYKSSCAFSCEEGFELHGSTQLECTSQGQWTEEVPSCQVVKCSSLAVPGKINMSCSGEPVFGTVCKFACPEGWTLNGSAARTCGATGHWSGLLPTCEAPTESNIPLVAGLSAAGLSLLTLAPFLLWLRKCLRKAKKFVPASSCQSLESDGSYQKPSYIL
Sequence of Tumor necrosis factor (Homo sapiens) (P01375 whole entry, looked up): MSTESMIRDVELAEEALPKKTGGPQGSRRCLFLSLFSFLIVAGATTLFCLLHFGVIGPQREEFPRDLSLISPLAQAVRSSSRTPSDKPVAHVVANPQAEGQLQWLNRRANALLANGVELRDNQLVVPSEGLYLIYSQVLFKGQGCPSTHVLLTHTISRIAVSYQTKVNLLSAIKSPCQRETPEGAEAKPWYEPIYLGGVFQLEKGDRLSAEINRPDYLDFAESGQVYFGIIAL

Cc1cc(C)cc(C)c1
inactive: [1] | CD40, CD40 (gene 958) [2] | [3] | [4] | [5] | [6] | [7] | [8] | [9] | [10] | CD38, CD38 (gene 952) | CD40, CD40 (gene 958) [11] | CD69, CD69 (gene 969) | [12] | [13] | [14] | [15]

OCCN(CCO)CCO
inactive: [1] | CD40, CD40 (gene 958) [2] | [16] | [3] | [5] | [6] | [7] | [9] | [10] | CD38, CD38 (gene 952) | CD40, CD40 (gene 958) [11] | CD69, CD69 (gene 969) | [12] | [13] | [14] | [15]

CC(C=O)Cc1ccc2c(c1)OCO2 (stereo not drawn)
inactive: [1] | CD40, CD40 (gene 958) [2] | [16] | [3] | [5] | [6] | [7] | [8] | [9] | [10] | [17] | CD38, CD38 (gene 952) | CD40, CD40 (gene 958) [11] | CD69, CD69 (gene 969) | [12] | [13] | [14] | [18] | [15]

Cc1c([N+](=O)[O-])c(C)c([N+](=O)[O-])c(C(C)(C)C)c1[N+](=O)[O-]
active: [5] 11.4 µM | [10] 28 µM | CD38, CD38 (gene 952) 1.63 µM
inactive: [1] | CD40, CD40 (gene 958) [2] | [3] | [4] | [6] | [7] | [8] | [9] | CD40, CD40 (gene 958) [11] | CD69, CD69 (gene 969) | [12] | [13] | [14] | [18] | [15]

OCCCCO
inactive: [1] | CD40, CD40 (gene 958) [2] | [16] | [3] | [4] | [5] | [6] | [7] | [9] | [10] | CD38, CD38 (gene 952) | CD40, CD40 (gene 958) [11] | CD69, CD69 (gene 969) | [12] | [13] | [14] | [18] | [15]

Nc1ccc(N)cc1
inactive: [1] | CD40, CD40 (gene 958) [2] | [16] | [3] | [5] | [6] | [7] | [8] | [10] | [17] | CD38, CD38 (gene 952) | CD40, CD40 (gene 958) [11] | CD69, CD69 (gene 969) | [12] | [13] | [14] | [15]
active: [9] 5.53 µM

CCOP(=O)(OCC)SCCSCC
inactive: [1] | CD40, CD40 (gene 958) [2] | [3] | [4] | [5] | [6] | [7] | [8] | [9] | [10] | CD38, CD38 (gene 952) | CD40, CD40 (gene 958) [11] | CD69, CD69 (gene 969) | [12] | [13] | [14] | [15]
